Experimental data taken from the supplement of paper PMC3656093.
± gives the standard deviation of the averaged measurements. Over roughly 1,900 compounds, “CD40L-induced NF-kB luciferase activity, plate-corrected, relative to DMSO (0) and IKK inhibitor VII (-100) controls” has its median near 0.032; the lowest 2% begin near -26. Many of the other results were omitted from the sample, so the lowest values are more common in it than they were.

System: BL2-NFkB-Luc
Assay: CD40L-induced NF-kB luciferase activity, plate-corrected, relative to DMSO (0) and IKK inhibitor VII (-100) controls (% normalized activity); higher = more NF-kB reporter activity (less inhibition)
Conditions: 9.4 µM; stimulus: tCD40L 64 ng/ml; 4.5 h
Procedure: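 BL2 B cells with a stable NF-kB response-element luciferase reporter (BL2-NFkB-Luc), 384-well. Cells were pre-incubated with compound at 9.4 uM for 1 h at 37 C, then stimulated with 64 ng/ml trimerized CD40L for 4.5 h; luciferase was read with Steady-Glo. Signal was normalised per plate in Genedata (median DMSO neutral control = 0, median IKK inhibitor VII at 50 uM = -100) with Assay Median plate-pattern correction; duplicate plates.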

SMILES | CD40L-induced NF-kB luciferase activity
O=C1[C@@H]2CSCN2C(=O)CN1Cc1ccc(F)cc1 | -0.473 ± 5.9
Cc1ccc2c(c1)C(O)(c1c(C)[nH]c3ccccc13)C(=O)N2 (configuration not stated) | 3.92 ± 8.9
O=C(CC1(O)C(=O)Nc2ccccc21)c1ccccc1O (configuration not stated) | 1.73 ± 4.3
Cc1ccc2c(c1)C(CCN)C(=O)N2Cc1ccccc1 (configuration not stated) | 1.33 ± 2
Cc1c(OC(=O)CNC(=O)OC(C)(C)C)ccc2c3c(c(=O)oc12)CCC3 | 3.02 ± 3.5
Nc1c(C(=O)c2ccccc2)oc2ccccc12 | 17.3 ± 8.5
Cc1ccccc1NC(=O)c1c(C)cc(=O)oc1C | -17.1 ± 22
O=C(Cc1ccc(Br)cc1)c1ccc(O)cc1O | 32.9 ± 18
O=C1C(O)CC2c3ccccc3CC3(CCCC3)N12 (configuration not stated) | 2.45 ± 2.2
O=C(Nc1ccc(C(=O)NC2CCCCC2)cc1)c1cccnc1 | 0.625 ± 0.58
COc1cc(C(=O)OCCn2c(=O)c3c(ncn3CCN(C)C)n(C)c2=O)cc(OC)c1OC | -3 ± 1.3
COc1ccc(C2N3CC4(C)CN2CC(C)(C3)C4)cc1OC (configuration not stated) | -1.8 ± 1.9
CCOc1ccc(C(=O)N2CCCC2C(=O)O)cc1 (configuration not stated) | 2.22 ± 8
O=C(CC1SC(=O)NC1=O)Nc1ccc(Cl)cc1 (configuration not stated) | 2.93 ± 5.1
COc1ccc2[nH]c(=O)c3c(c2c1)OC(C)(C)C=C3 | -32.8 ± 0.38
O=C(c1cccc2ccccc12)C1CCCN(C(=O)CCN2CCCO2)C1 (configuration not stated) | 2.54 ± 2
O=S(=O)(NCCCCCNS(=O)(=O)c1ccccc1)c1ccccc1 | -7.09 ± 9.8
C[C@@H]1C[C@H]2[C@@H]3CCC4=CC(=O)C=C[C@]4(C)[C@@]3(F)[C@@H](O)C[C@]2(C)[C@@]1(O)C(=O)COP(=O)(O)O | -2.27 ± 0.67
O=C(/C=C/c1ccco1)N1CCN(c2ccccc2)CC1 | 6.71 ± 0.18
CC(C)Oc1ccc(C2CC(=O)N(c3ccc(C(=O)O)cc3)C2=O)cc1 (configuration not stated) | -3.94 ± 6.9
O=C(O)CCSc1nc2ccccc2s1 | -42.3 ± 0.52
CCC(=O)c1ccc(OCc2ccc(C(=O)OC)cc2)cc1 | 47.3 ± 2.2
COc1cc(C(=O)NCCc2c[nH]c3ccccc23)ccc1OCc1c(C)noc1C | 2.18 ± 3.7

SMILES | CD40L-induced NF-kB luciferase activity
Cc1ccc(C(CC(=O)NCc2ccco2)c2ccc(OC(C)C)cc2)cc1 (configuration not stated) | -5.4 ± 2.5
COc1cc2c(cc1OC)C1(CCCCC1)CN(C)C2 | -4.22 ± 0.72
c1ccc(Nc2ccccn2)nc1 | 6.17 ± 1.9
COC(=O)CCC(=O)CN | -0.0616 ± 1.1
CC(=O)[C@@]1(O)CC[C@H]2[C@@H]3C[C@H](C)C4=CC(=O)C=C[C@]4(C)[C@@]3(F)[C@@H](O)C[C@@]21C | -27 ± 2.1
Cc1ccccc1-c1coc2cc(O)ccc2c1=O | 4.65 ± 2.2
Nc1ccn([C@@H]2O[C@H](CO)[C@@H](O)[C@@H]2O)c(=O)n1 | -30.5 ± 2.4
O=C(c1ccc([N+](=O)[O-])cc1)N1CCSC1c1ccccc1Cl (configuration not stated) | 4.04 ± 5
COc1cc(CNCCc2c[nH]c3ccccc23)cc(Cl)c1OCC(N)=O | -2.87 ± 1.6
C[C@]12CCC(=O)C=C1[C@H](O)C[C@@H]1[C@@H]2[C@@H](O)C[C@@]2(C)[C@H]1CC[C@]2(O)C(=O)CO | -8.7 ± 4.6
COc1ccc(NC(=O)Nc2ccc(C(C)C)cc2)cc1 | 13.4 ± 0.33
O=C(NC(=S)N1CCCCC1)c1cccnc1 | -3.04 ± 2.8
COc1ccccc1/C=C/C(=O)OCCN1CCOCC1 | 2.92 ± 4.6
COc1cc2cc(C(=O)O)[nH]c2c(OC)c1OC | 1.43 ± 0.11
COc1cc(C=NCC2OCCc3ccccc32)cc(OC)c1 (configuration not stated) | -1.7 ± 1.9
Nc1nnc(CSCc2ccc(Cl)cc2Cl)s1 | 11.4 ± 2.5
O=C(/C=C/c1ccc2c(c1)OCCCO2)c1ccc2ccccc2c1O | 44.2 ± 0.67
COc1ccc(/C=C/C(=O)Nc2ccccc2C(=O)O)cc1OC | -57.1 ± 1.6
c1ccc(Cn2nnc3cnccc32)cc1 | 3.11 ± 1.1
COc1ccc2c(CCNC(=O)c3ccc([N+](=O)[O-])cc3)c[nH]c2c1 | -3.48 ± 6.8
C=C1C2(C(=O)Nc3ccc(SC(F)F)cc3)CCC(C2)C1(C)C (configuration not stated) | 1.47 ± 2.7
Cc1ccc(C(=O)NCCNC(=O)c2ccccc2)cc1 | -2.5 ± 3.9
CC(C(=O)O)c1ccc(N2Cc3ccccc3C2=O)cc1 (configuration not stated) | -43.6 ± 2.8

SMILES | CD40L-induced NF-kB luciferase activity
COC(=O)c1[nH]c2ccc(C)cc2c1NC(=O)CN1CCc2cc(OC)c(OC)cc2C1 | -5.22 ± 6.4
O=C1OC(c2ccccc2)=C/C1=C/c1cccs1 | 30.9 ± 2.3
COc1ccc2[nH]cc(C3N4CC5(C)CN3CC(C)(C4)C5=O)c2c1 (configuration not stated) | 2.08 ± 1.7
CC(=O)OCC(=O)[C@@]1(OC(C)=O)[C@@H](C)C[C@H]2[C@@H]3C[C@H](F)C4=CC(=O)C=C[C@]4(C)[C@@]3(F)[C@@H](O)C[C@@]21C | -17.3 ± 0.28
O=C(c1cc2cc(Br)ccc2o1)N1CCCC1 | 38.77 ± 0.2
CC[C@]1(O)C[C@@H]2CN(CCc3c([nH]c4ccccc34)[C@@](C(=O)OC)(c3cc4c(cc3OC)N(C)[C@H]3[C@@](O)(C(=O)OC)[C@H](OC(C)=O)[C@]5(CC)C=CCN6CC[C@]43[C@@H]65)C2)C1 | -54.7 ± 1.7
O=C(c1ccc(F)cc1)[C@@H]1[C@@H](C(=O)c2ccccc2)[C@@]2(C(=O)Nc3ccccc32)[C@H]2c3ccccc3C=CN12 | 6.58 ± 1.4
Cn1nc(-c2ccccn2)nc2c(=O)n(C)c(=O)nc1-2 | -19.1 ± 0.82
CC(=O)OCC(=O)[C@@]1(O)CC[C@H]2[C@@H]3CCC4=CC(=O)C=C[C@]4(C)[C@H]3[C@@H](O)C[C@@]21C | -43.8 ± 2.2
C/C=C/Cn1c(SC)nc2c1c(=O)[nH]c(=O)n2C | -0.907 ± 1.9
C[C@H]1C[C@H]2[C@@H]3CCC4=CC(=O)C=C[C@]4(C)[C@@]3(Cl)[C@@H](O)C[C@]2(C)[C@@]1(O)C(=O)CO | -25.6 ± 2.2
CCC(C)NCCOCCOc1ccc(Cl)c2ccccc12 (configuration not stated) | -3.83 ± 0.8
CCc1cc2c(=O)c(-c3ccc(F)cc3)c(C)oc2cc1OCC(=O)O | 1.94 ± 0.96
CC(=O)O[C@H]1CSC[C@H]1NC(=O)c1ccccc1 | 2.65 ± 7.7
CCOc1cc(C=O)ccc1OCCSc1ccc(C)cc1 | 8.64 ± 2
COc1ccc(C2C3=C(OC(C)=O)c4ccccc4C3=Nc3c2c(=O)n(C)c(=O)n3C)cc1 (configuration not stated) | 6.21 ± 0.2
CC(=O)[C@H]1CC[C@H]2[C@@H]3CCC4=CC(=O)CC[C@]4(C)[C@H]3[C@H](O)C[C@]12C | -10.6 ± 14
O=S(=O)(CCc1nc2ccccc2[nH]1)c1ccc(Cl)cc1 | -12.2 ± 1.3
CC(=O)OCC(=O)[C@@]12OC3(CCCC3)O[C@@H]1C[C@H]1[C@@H]3CCC4=CC(=O)C=C[C@]4(C)[C@@]3(F)[C@@H](O)C[C@@]12C | -20.2 ± 1.1
O=c1cnn([C@@H]2O[C@H](CO)[C@@H](O)[C@H]2O)c(=O)[nH]1 | 10.5 ± 4.8
Cc1cnc(N)c2c(=O)oc3ccccc3c12 | 41.69 ± 0.28
